# The supplement of paper PMC10681739
# Legend:
# ETS1 [1] = biological target: T1, ETS1 (UniProt P14921); experiment: ETS1 binding intensity (PBM fluorescence), ETS1 alone (arbitrary fluorescence units); higher = stronger binding; conditions: ETS1 concentration 1 nM; RUNX1 concentration 0 nM
# T1 sequence: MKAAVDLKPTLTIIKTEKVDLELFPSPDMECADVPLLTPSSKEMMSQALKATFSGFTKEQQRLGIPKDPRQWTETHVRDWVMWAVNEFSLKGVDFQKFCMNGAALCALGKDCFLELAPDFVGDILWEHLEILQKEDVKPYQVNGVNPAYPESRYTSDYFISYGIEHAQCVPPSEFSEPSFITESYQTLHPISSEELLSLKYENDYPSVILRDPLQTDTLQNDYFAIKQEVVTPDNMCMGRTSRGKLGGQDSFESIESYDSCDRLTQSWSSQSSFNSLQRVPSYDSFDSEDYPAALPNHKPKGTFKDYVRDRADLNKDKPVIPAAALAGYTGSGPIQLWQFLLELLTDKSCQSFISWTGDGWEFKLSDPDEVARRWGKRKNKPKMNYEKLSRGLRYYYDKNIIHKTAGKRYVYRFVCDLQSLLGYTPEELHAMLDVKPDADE
# ETS1 [2] = biological target: T1, ETS1; experiment: ETS1 binding intensity (PBM fluorescence) in presence of RUNX1, normalised to ETS1-only experiment (arbitrary fluorescence units); higher = stronger binding; conditions: ETS1 concentration 1 nM; RUNX1 concentration 25 nM
Sequence,ETS1 binding intensity (ETS1 [1]),ETS1 binding intensity (ETS1 [2])
TCAGGGTCAGCAGGAGGAAACCACGCACTACATGCT,437,451
CCCTTTTCCTTCCGGCCTGTGCGGCTTATAAGATCT,736,1090
CTCCCCCCACGACTTCCCTCTGTGGCCCCGGGCCGC,677,645
GGCCGGGGACGGAAGGCGGGCCCGCAGCAGATCCTG,475,362
AGAATTACCAGGAAGCCGAGCGCTGCGGGCTAGCGG,518,631
CCAAAAAGGAAGGAAACCAGAAAGCCACAGAATGGT,487,1200
GGGGAAGAGGAAGCTGTGTCCGCGGTGCAAGGGGTT,533,542
GTCCTCCAGGAAGCCCGCGCTAACCACCGTGCCTTT,420,688
GGCGCCTCTTTCCGCCCCCGCCCACAATCGAGCGCA,535,399
CCCTCTGAGACAGGATTTGCTTCCCACACAAGGCTA,495,629
GGGGCGCTGCGCAGGAAGCCGCAGTCCCTCTGCGGA,930,1210
GCGCCCCGTCCTTCCGCAGCCCAACCGCCTCTTCCC,476,383
AGGAGTGAGGAAGTGAGGCTGGCCTTGTGGGTGTGG,644,748
TTCTTGTTTCCTGTCAAGGGAGGCTCTGACCACCTC,728,753
CAACTCACATCCTCTGGCAACAACCACTAATCCACT,460,525
GCAGGAAGACTAACACAAAACCATCAAACCACTCTG,511,543
CCAGGCGTTTCCGGGTTCCCGCGGTCCCGTCCCCCA,1340,1330
GGGAGGGCGGAAGGCGGCTCTGCGGCAGCAAGCCCC,476,341
GCCACGCAGTTCCCTTCCTGCGGCGTCCTCCACACC,561,421
GTCCCCTCCCCAGGATGTGGCCACCCGCTAGAGCAT,1030,1560
GAGGTTGGGAAGTTCTTCCTTTGGTCTGACCACAGT,453,596
TGGGACGAGTGGGCGGAAACAGCCGCAGGTCTCTCT,1990,2750
CATGAGAAACATCCTGCCCAACCACCTGACTACAAG,492,511
GTCTTGTACCCTAGAGGATGTGGTAGCCCTAAATAA,1060,2290
CCAGGATGTAGTTTGGCCACTATTGAGTGGTTTGTT,448,502

Sequence,ETS1 binding intensity (ETS1 [1]),ETS1 binding intensity (ETS1 [2])
CCACTCCAGGAAACTCCTCCAGGTGAGCCCACAACT,500,474
AGAAACGTCAATTTCCTGGCCACAGAATCCACTGCC,608,501
TAAATAGGAAGTCAGAGTTTACTGCCGAACCCACAG,616,523
GCAGGACTCCAGGAAGCCCGCGCAGCCGCAAAAAGC,597,1350
GCTGTCCATTTCCGAGATGTTAATGCGGGATCTTGC,408,628
GACGCATAAACAGGAAGGCCTGCGGGAGGGCCCGCC,855,948
TGAAGGAGCGGAAGGGTTGCTTGCAGACCGCACGGT,574,1360
TCTGAGAATGCAGGATATGTGTGTGGTCTCTAGTCA,1240,1510
GACGCTCTCTTCCTGTCTTTGTGGCTCCAGAAAGGC,830,630
TCTCTCTACGGAAGCTGGTAGGGCTGTGGGTGCTTC,729,810
CCCGCTTCCGCGTTTTACTCGGTGCCCGCAGCGCCG,445,389
CAGCCCTCTTCCTGCCTGTCTGTGGCTGGTGAGGTT,597,431
AGCGGCTTCCTGCTGGGCTTTTGCACTCCCCACAAC,510,523
AGCGGATTCCGGACATAACAATCTACAGCGGTCTTA,444,417
CAGCTGCCTCCAGGAAGCGGTAAGTGACTCTGGTGG,1150,1660
CACCCAAGGATATGCTTTTTTTTGGCAAGCCACATC,430,451
TTGGAGACACACAAAGGATGTGGGCTGTGCGTGTGT,1380,1780
AATATAGGAAGTGTCAGCTAGGGAACTCAACCACAA,496,382
CTGGAAACCATTTCCTTTGTGGCCATGAAACAATGG,594,601
CCTGAGCGCCCGGAAGGAAGGCTGTGGTAGGTTGTC,1270,1570
AACATTACGGAAGTTTCTCTACCCATGCGGTGTCTC,521,683
GCTCGCGTCATCCTGCAGCGCCGACACCACAGACAC,501,505
GAATCACCATTTCCTCACTCCCACACAACCATGTTG,485,417
CTCTTCCAGGAAGCCTTCCCTGACCACTGCTTGCTC,396,505
